Screening data: PubChem BioAssay, National Center for Advancing Translational Sciences (NCATS)
D1 ag – human D1 receptor agonism; P21728; HEK293 T-REx D1 cells, calcium flux, agonist mode; activation, % at 2 µM; 1% of 360,000 active; AID 504660; note: 0% is about no effect
Target sequence (P21728 whole entry, looked up): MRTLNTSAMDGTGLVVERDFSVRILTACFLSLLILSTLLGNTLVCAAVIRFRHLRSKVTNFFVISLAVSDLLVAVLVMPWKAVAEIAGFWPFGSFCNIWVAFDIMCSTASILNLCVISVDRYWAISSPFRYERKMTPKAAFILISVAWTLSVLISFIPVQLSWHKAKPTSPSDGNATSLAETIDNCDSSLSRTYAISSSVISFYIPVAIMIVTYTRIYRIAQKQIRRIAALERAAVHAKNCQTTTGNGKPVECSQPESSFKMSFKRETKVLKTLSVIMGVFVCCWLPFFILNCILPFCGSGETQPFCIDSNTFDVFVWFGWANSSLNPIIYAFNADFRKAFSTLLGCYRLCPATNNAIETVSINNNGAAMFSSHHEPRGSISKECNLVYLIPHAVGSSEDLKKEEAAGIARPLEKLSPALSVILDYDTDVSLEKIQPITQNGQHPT
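Tetracycline-induced HEK293 TREx D1 cells, force-coupled to calcium signalling, were dye-loaded with a no-wash calcium kit. Compound was pin-added after a 10 s baseline. Fluorescence was read kinetically at 1 cycle/s for 180 s, with calcium rises flagged as agonism.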
D1 PAM – enhances dopamine response at the human D1 receptor. HEK293 TREx D1 cells, calcium flux, dopamine EC20 potentiation. potentiation, % at 10 µM. 0.036% of 360,000 active; in the data active = potentiation above about 30%; note: 0% is about no effect
TRHR enhancer – allosterically enhances the human TRH receptor; 0.66% of 360,000 active; TRHR cells, fluo-8 calcium fluorescence, EC20 TRH enhancement; enhancement, % at 2 µM; in the data active = enhancement above about 30%; note: 0% is about no effect
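Enhancer read-out: after compound pinning and an initial kinetic agonist-mode read, an EC20 of TRH (10 nM final) was injected and fluo-8 calcium signal (Ex 480/Em 530) followed at 1 s/cycle for 100 cycles in TRHR-expressing cells.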
D1 antag – antagonists of human D1 dopamine receptor; P21728; HEK293 TREx D1 cells, calcium flux, dopamine EC80; active compounds read low; activity change, negative = inhibition, % at 10 µM; 3.2% of 360,000 active; in the data active = activity change below about -30%; note: % is set by controls: 0 for no effect and ±100 for the full control effect
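Inducible Hek293 Trex D1 cells (tetracycline, overnight, 30 C). Calcium dye 30–90 min RT. Antagonist mode: EC80 dopamine added after 180 s compound read.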
TRHR ag – agonists of human TRH receptor. P34981. TRHR cells, calcium flux fluo-8, FDSS agonist mode. activation, % at 2 µM. 0.18% of 360,000 active. AID 493084; note: 0% is about no effect
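Steps: seed TRHR cells overnight; add fluo-8 no-wash Ca dye, RT 30 min–1.5 h; record 10 s baseline; pin-transfer compounds; monitor fluorescence 1 cycle/s for the agonist window. Calcium increases flag candidate agonists.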
Starred values were filed as active, the others as inactive; . = not tested or not shown; ! = a repeat was not active. Only some compounds are listed: those with a hit (about 4.6% of all), similar ones and a draw of the others. Cut-off read from the data, not from the text of the source, unless noted: active = activation above about 30%; inactive = the rest.

SMILES	D1 ag	D1 PAM	TRHR enhancer	D1 antag	TRHR ag
COc1ccccc1NC(=S)N(CCCN(C)C)Cc1cc2cc3c(cc2[nH]c1=O)OCO3	0	-6	4	-8	0
COc1c(O)cc2oc(-c3ccc(O)cc3)cc(=O)c2c1O	2	-7	-2	-21	-1
CCn1cc(S(=O)(=O)c2ccccc2)c(=O)c2cc(F)c(F)cc21	1	2	43*	-7	0
CCOC(=O)C1=C(C)N=c2s/c(=C/c3ccc(OCC(=O)O)cc3)c(=O)n2C1c1ccc(SC)cc1 (stereo unspecified)	30*	-7	-1	-15	19
O=C(Nc1cccc(C(=O)N2CCCCCC2)c1)c1ccco1	2	-1	4	-11	0
O=C(CN1C(=O)NC2(CCCCC2)C1=O)Oc1ccc2c(C(F)(F)F)cc(=O)oc2c1	51*	0	1	3	19
O=C(O)C1=C[C@@H](c2coc3ccccc3c2=O)C[C@@H](OCc2ccc(CO)cc2)O1	-5	0	-5	-22	0
CC1(c2ccccc2)NC(=O)N(CC(=O)NNC(=O)c2ccccc2)C1=O (stereo unspecified)	4	-3	2	-43*	0
COc1c(C)cc(S(=O)(=O)Nc2cccc(-c3ccc(N4CCOCC4)nn3)c2)c(C)c1C	0	-3	15	-26	0
CCOc1ccc(N2C(=O)CN(O)C=C3N=c4ccccc4=C32)cc1	14	2	-2	10	1
COc1ccc(CCNC(=O)Cn2c(=O)n(-c3ccc(F)cc3F)c(=O)c3sccc32)cc1OC	0	-6	2	-36*	-1
Cc1nn(Cc2c(F)c(F)c(F)c(F)c2F)c(C)c1NC(=O)c1ccc(COc2ccccc2Cl)cc1	6	-9	-2	-34*	0
Cc1cccc(C)c1NC(=O)N1CCCCCCC1	1	-2	39*	6	0
CCOc1ccc(C(=O)N2CCc3cc(OC)c(OC)cc3C2COc2ccc3c(C)cc(=O)oc3c2)cc1OCC (stereo unspecified)	4	2	-5	-10	0
O=C1CC(c2cc(F)cc(F)c2)c2cc3c(cc2N1)OCO3 (stereo unspecified)	11	-3	2	-4	0
CCN(c1ccccc1)S(=O)(=O)c1cccc(C(=O)NCc2cccnc2)c1	8	4	10	2	-1
O=C(c1ccccc1)c1ccc(OCC(O)CNCc2ccc(Cl)cc2)cc1 (stereo unspecified)	75*	5	13	-2	-1
O=C(NCCCn1ccnc1)c1cccc(S(=O)(=O)Nc2ccc(F)cc2)c1	3	2	-1	5	0
CCC(=O)Nc1ccc2nc(SCc3ccccc3)sc2c1	2	-1	1	-23	0
COc1c(C)cccc1C(=O)Nc1ccc(Cl)c(-c2nc3cc(C)ccc3o2)c1	4	-5	-5	-15	2
Cc1cccc(NC(=O)CN2C(=O)CCc3ccccc32)c1C	8	-2	5	2	0
O=C(CSc1nnc(CNc2ccc(Cl)cc2)n1Cc1ccccc1)NCc1ccco1	6	0	-5	-32*	4
CCCCCc1cc(=O)oc2c(C(CCN3CCCC(C)C3)c3cc(OC)c(OC)c(OC)c3)c(OC)cc(OC)c12 (stereo unspecified)	22	-10	1	-47*	0
Cc1ccc(-n2c(CCC(=O)O)ccc2-c2cccs2)cc1	4	-3	6	9	0
CC1CCCCN1C(=O)Cn1c(=O)n(CCC(=O)NCc2ccco2)c(=O)c2sccc21 (stereo unspecified)	0	-1	35*	0	0
SMILES	D1 ag	D1 PAM	TRHR enhancer	D1 antag	TRHR ag
Cc1nc(SCCOc2ccccc2)[nH]c(=O)c1Cc1ccccc1	1	-2	2	0	0
CC1CCCCN1S(=O)(=O)c1cc2c3c(c1)CC(=O)N3CCC2 (stereo unspecified)	-1	1	32*	.	0
Cc1cc(NC(=S)N(CCCN2CCN(C)CC2)Cc2ccco2)ccc1Cl	9	0	-7	-31*	0
O=C(CN1CCN(Cc2ccc3c(c2)OCO3)CC1)N1CCc2[nH]c3ccc(F)cc3c2C1	34*	-1	-1	-27	0
O=C(O)CCC(=O)N1N=C(c2ccccc2)CC1c1ccc2nccnc2c1 (stereo unspecified)	1	-4	-4	8	1
Cc1ccccc1NC(=O)Cn1nc(C(F)(F)F)cc1C1CC1	3	0	1	3	0
N#Cc1cccc(NC(=O)c2ccccc2C(=O)O)c1	3	-2	-1	0	1
Cn1c(=O)c2c(-c3ccccc3)n3c(c2n(C)c1=O)C(c1ccc([N+](=O)[O-])cc1)Nc1ccccc1-3 (stereo unspecified)	4	-1	-1	-10	0
CC(C)(C)/C(O)=C/c1nc2ccccc2[nH]c1=O	45*	-1	5	-7	1
COc1ccc(-n2c(-c3ccc(Cl)cc3)cc3c2CC(C)(C)CC3=O)c(OC)c1	2	-2	-10	-15	0
COc1ccc(N(CC(=O)Nc2nccs2)S(=O)(=O)c2c(C)nn(C)c2C)cc1	0	-1	1	-55*	0
O=C(O)/C=C/c1ccc([N+](=O)[O-])o1	0	0	-1	0	2
COc1ccccc1NC(=O)c1sc2nc(Cc3ccccc3)cc(C(F)(F)F)c2c1N	5	-2	7	-5	4
COc1cc2c(C(=O)NCCCN3CCN(c4cccc(Cl)c4)CC3)cn(C)c(=O)c2cc1OC	-1	-5	3	10	1
C#CCOCCOCCOCCNc1nc(N2CCN(C(=O)CCCCCCCCCCNC(=O)[C@@H](CCC(=O)O)n3cc(CCCCCN)nn3)CC2)nc(N2CCN(C(=O)CCCCCCCCCCNC(=O)[C@H](CO)n3cc(CCCCCN)nn3)CC2)n1	45*	-4	0	-4	1
Cc1ccc(Cl)cc1NC(=O)CCS(=O)(=O)c1ccc2c(c1)n(C)c(=O)c(=O)n2C	2	0	24	-35*	-1
CCOc1cc(S(=O)(=O)NCc2cccs2)ccc1Cl	2	-3	-1	-37*	0
O=S(=O)(c1ccc(Br)cc1)c1nnn2c1nc(NCc1cccs1)c1sccc12	6	-6	2	-5	1
CC(C)OCCCNC(=O)c1ccc2c(c1)NC(=O)c1ccccc1S2	3	-3	-3	1	0
CCOc1ccccc1NS(=O)(=O)c1c(-c2ccc(C)cc2)csc1C(=O)OC	7	-7	1	5	1
CNc1nc(-c2ccc(S(=O)(=O)N3CCCCC3)cc2)cs1	10	-4	-12	-33*	-1
Cc1ccccc1OCC(=O)NNC(=O)Cc1ccc(S(=O)(=O)N2CCOCC2)s1	-1	-5	-1	-38*	0
NC(=O)COc1cccc2cccnc12	0	-10	-23	-79*	0
Cc1ccn2c(-c3csc(NCc4ccco4)n3)c(C)nc2c1	8	-11	-2	-42*	0
CCOc1ccc(C(=O)Nc2ccc(N3CCN(C)CC3)cc2)cc1Br	4	-8	-11	-35*	0
